Results reported in PubChem BioAssay AID686979 (National Center for Advancing Translational Sciences (NCATS), 2013).
Out of some 420,000 compounds screened, about 50,000 (12%) were called active. Where a call stands in place of a potency, no number is given. Roughly 26% stayed inconclusive and do not appear here. The call rests on the fitted dose curve; in most records, active means well fitted inhibition curve with a large enough effect; inconclusive means small, poorly fitted or top-dose-only effect; inactive means flat fitted curve, though single readings scatter. For the sample, actives were picked, then their nearest neighbours and some compounds at random.

Assay: qHTS for Inhibitors of human tyrosyl-DNA phosphodiesterase 1 (TDP1): qHTS in cells in presence of CPT; further: nearly all actives have a fitted effect of over 55% in size
Details: chicken DT40 Tdp1-/-;hTDP1 cells + 20 nM CPT, ATP luminescence, 48 h; series mostly up to 46.2 µM
How it was run: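 Chicken DT40 Tdp1-/- cells stably complemented with human TDP1 were seeded at 400 cells/well in medium containing 20 nM camptothecin, exposed to pin-transferred compounds, and grown at 37 °C for at least 48 hr. Viability was read as ATP luminescence.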
Potency means the concentration at half of the fitted maximal effect.

Row | SMILES | Potency
1 | CCOC(=O)N1CCC(Nc2c(NCCCN3CCN(c4ccc(OC)cc4)CC3)c(=O)c2=O)CC1 | inactive
2 | Cc1ccc(NN=C2C(=O)OC(C)(C)OC2=O)c(C)c1 | inactive
3 | Cc1cc(C(=O)N2CCN(c3ccccn3)CC2)c(C)o1 | 17.8 µM (active)
4 | COCCN(C(=O)C(C)N1C(=O)c2ccccc2C1=O)c1c(N)n(CC(C)C)c(=O)[nH]c1=O (configuration not stated) | inactive
5 | COc1cccc(C(NC(C)=O)c2nc(-c3cnc4ccccc4c3)cs2)c1 (configuration not stated) | inactive
6 | C=C1c2cccc(OC)c2O[C@H](C(=O)OCC)[C@@H]1CCCCCC | inactive
7 | COCc1c(C(=O)N/N=C\c2cccnc2)nnn1-c1nonc1N | inactive
8 | CC1CC(NC(=S)N(C)C)CC(C)(C)C1 (configuration not stated) | inactive
9 | O=C(C[n+]1cc(Br)cc2ccccc21)c1ccc(F)cc1 | 14.1 µM (active)
10 | CCOC(=O)c1c(NC(=O)CSc2nccc(=O)[nH]2)sc(C)c1C | inactive
11 | O=C(NCc1ccncc1)C(=O)NCC1OCCN1S(=O)(=O)c1ccc(Br)cc1 (configuration not stated) | inactive
12 | Cc1c(-c2cccc(NC(=O)C(C)(C)C)c2)nc2ncccn12 | inactive
13 | O=C(CN1CCOCC1)Nc1cccc([N+](=O)[O-])c1 | inactive
14 | COc1ccc(C2=NS(=O)(=O)N(C)C(C(=O)N3CCCCC3)=C2)cc1 | inactive
15 | CCn1c(CSc2nc(C)cc(C)n2)nnc1SCC(N)=O | inactive
16 | Cc1ccc(S(=O)(=O)NC2CCCCCC2)cc1 | inactive
17 | Cc1ccccc1C(=O)Nc1ccccc1NC(=O)c1ccccc1C | inactive
18 | COc1ccc(OC)c(S(=O)(=O)N2CCCC(C(=O)NCCc3ccccc3)C2)c1 (configuration not stated) | inactive
19 | C/C(N)=C(/C#N)C(=O)COC(=O)c1cc(-c2ccc(C)cc2)nc2ccccc12 | inactive
20 | N#CCCN(C(=O)COC(=O)c1ccc(S(=O)(=O)N2CCCCCC2)cc1)c1ccccc1 | inactive
21 | Cc1cccnc1C(NC(=O)C1CCN(Cc2ccc(Cl)c(Cl)c2)CC1)c1ccc(Cl)cc1 (configuration not stated) | 3.26 µM (active)
22 | COc1cc(OC)c(N2CC(C(=O)Nc3cc(Cl)ccc3N3CCOCC3)CC2=O)cc1Cl (configuration not stated) | 3.66 µM (active)
23 | CSc1ncnc2c1ncn2CC(=O)C1CCC2C3CCC4=CC(=O)CCC4(C)C3CCC12C (configuration not stated) | 5.8 µM (active)
24 | COc1ccc(N=C(C)c2sc3ccccc3c2O)cc1 | inactive
25 | CCCCN(C(=O)CCNC(=O)NC12CC3CC(CC(C3)C1)C2)c1c(N)n(CCCC)c(=O)[nH]c1=O | inactive
26 | CCCC(C)C(=O)Nc1ccc(NC(C)=O)cc1 (configuration not stated) | inactive
27 | Cc1cc(Oc2ccccc2)nc(N2CCOCC2)n1 | inactive
